Compounds with a hit are over-represented: about 1.6% of the library has one in this group of screens.
KCNQ2 pot – potentiators of rat KCNQ2 potassium channel; Potassium voltage-gated channel subfamily KQT member 2 (Rattus norvegicus), O88943; 310,000 compounds, 0.54% hits; AID 2239, 2010; B-score at 10 µM; CHO-K1 KCNQ2, FluxOR thallium flux fluorescence; stronger effect = higher value;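 active means fluorescence ratio B-score at least 3 SD of library B-scores, with initial fluorescence B-score within 3 of them, cut at about 5.3 in these data; same plate scores as AID 2156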;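 further: B-score of peak minus minimum over baseline fluorescence ratio after K+ and Tl+ stimulus; positive B-score means potentiation of KCNQ2 with more thallium influx and brighter signal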
Target sequence (O88943 whole entry, looked up): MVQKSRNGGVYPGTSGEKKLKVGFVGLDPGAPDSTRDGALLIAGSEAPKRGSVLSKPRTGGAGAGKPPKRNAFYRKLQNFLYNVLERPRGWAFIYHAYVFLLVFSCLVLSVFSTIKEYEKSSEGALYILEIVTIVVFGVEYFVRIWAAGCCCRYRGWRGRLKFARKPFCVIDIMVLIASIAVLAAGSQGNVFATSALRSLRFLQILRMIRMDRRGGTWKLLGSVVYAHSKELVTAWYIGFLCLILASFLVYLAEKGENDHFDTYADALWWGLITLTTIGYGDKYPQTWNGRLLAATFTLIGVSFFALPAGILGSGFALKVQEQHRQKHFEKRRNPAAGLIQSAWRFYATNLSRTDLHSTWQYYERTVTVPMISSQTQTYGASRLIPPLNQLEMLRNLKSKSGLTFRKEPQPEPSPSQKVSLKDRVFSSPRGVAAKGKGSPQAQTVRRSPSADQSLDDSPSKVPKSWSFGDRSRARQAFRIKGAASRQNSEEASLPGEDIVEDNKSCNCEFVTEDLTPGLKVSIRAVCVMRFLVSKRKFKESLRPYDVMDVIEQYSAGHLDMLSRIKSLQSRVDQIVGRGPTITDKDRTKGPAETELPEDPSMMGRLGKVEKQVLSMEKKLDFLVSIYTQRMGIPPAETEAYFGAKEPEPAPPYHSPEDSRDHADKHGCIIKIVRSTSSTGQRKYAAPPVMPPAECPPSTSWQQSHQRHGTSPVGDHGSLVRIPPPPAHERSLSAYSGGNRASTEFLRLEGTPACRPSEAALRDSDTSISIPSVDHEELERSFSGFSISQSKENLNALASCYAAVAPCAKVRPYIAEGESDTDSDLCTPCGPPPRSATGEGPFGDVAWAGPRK
KCNQ2 inh – rat KCNQ2 potassium channel inhibitors, primary screen, cell-based, CHO-K1, FluxOR thallium flux, B-score. 20 min; stronger effect = lower value. B-score at 10 µM. 310,000 compounds, 1.1% hits. AID 2156, 2009;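 active means fluorescence ratio B-score at most minus 3 library SDs, with starting brightness B-score within 2 library SDs, cut at about -5.5 in these data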
A number is an active result; - = inactive; . = not tested or not shown.

SMILES | KCNQ2 pot | KCNQ2 inh
CCOC(=O)c1cc2c(=O)n3ccccc3nc2n(Cc2ccco2)c1=NC(=O)c1cccnc1 | - | -7.1
CCn1c(=O)c([N+](=O)[O-])c(Cl)c2ccccc21 | - | -6.65
COCc1cc(C)nc2sc(C(=O)Nc3cccc(OC)c3)c(N)c12 | . | -
COc1ccc(N2CCN(C(=O)C3CCN(S(=O)(=O)c4ccc5c(c4)oc(=O)n5C)CC3)CC2)cc1 | - | -
CCCCOC1(c2ccccc2)OC(=O)c2ccccc21 (centres undefined) | . | -
CCCc1cc(-c2n[nH]c(=S)n2CC(C)C)cs1 | 6.4 | -
O=C(/C=C/c1ccco1)Nc1ccc2nc3n(c(=O)c2c1)CCCC3 | . | -
CC(C)(C)c1csc(NC(=O)c2ccc(Cl)s2)n1 | - | -
COc1ccc(-n2c(C)cc(-c3csc(NC(=O)c4ccc(S(=O)(=O)N(C)C)cc4)n3)c2C)cc1 | . | -
CC(C)CC(C(=O)NC(C)(C)C)N(Cc1cccs1)C(=O)c1snc(C(N)=O)c1N (centres undefined) | . | -
CCOC(=O)c1cc2c(=O)n3ccccc3nc2n(CCOC)c1=NC(=O)C(C)(C)C | 9.69 | -
CCOC(=O)c1c(CN(C)C)n(-c2ccccc2)c2cc(Br)c(OC)cc12 | - | -6.24
Cc1cc(C(=O)Nc2cccc3ccccc23)c(C)o1 | - | -
CCOc1ccc2nc(/N=C/c3c(C)[nH]n(-c4ccc(C)cc4)c3=O)sc2c1 | 17 | -
COc1ccc(C(=O)NC(=S)N2CCNC(=O)C2)cc1Br | - | -
CCC(C)C(NS(=O)(=O)c1ccc(C)cc1)C(=O)NCCCN1CCOCC1 (centres undefined) | - | -5.61
Cc1cccc(C(=O)Nc2nnc(Cc3ccccc3)s2)c1 | . | -
O=C(C1CC1)N1N=C(c2ccccc2)CC1(O)C(F)(F)C(F)(F)F (centres undefined) | - | -
COc1ccccc1-c1nnc(SCC(=O)NC2CCS(=O)(=O)C2)n1CCc1ccccc1 (centres undefined) | . | -
O=C(c1cccnc1)c1ncc(C(F)(F)F)cc1Cl | . | -
CC1(C)CC(n2c(=S)[nH]c3ccccc3c2=O)CCO1 (centres undefined) | - | -
CC[C@@H]1CC=C[C@H]2[C@H]1C(=O)N(Cc1ccccc1)[C@H]2c1ccc2ccccc2c1 | - | -5.7
Cc1ccc(CN(Cc2cccnc2)C(=O)CN2C(=O)COc3ccccc32)o1 | . | -
CN(C)CCN(CC1CCCN(Cc2ccccc2F)C1)C(=O)c1ccc(Cl)cc1 (centres undefined) | . | -
Cc1ccc(Nc2nc(-c3ccccc3)cs2)nc1 | - | -
SMILES | KCNQ2 pot | KCNQ2 inh
N#C/C(=C\c1cc(Cl)cc(Cl)c1O)C(=O)NC1CCCCC1 | - | -5.68
COc1ccc(C(=O)NC(=S)Nc2ccc(CN3CCOCC3)cc2)cc1OC | . | -
CCCCn1c2c(c(=N)c3ccccc31)CCC2 | . | -
CSc1nn2c(C(F)(F)F)cc(C(F)(F)F)nc2c1C(=O)O | . | -
COc1ccccc1CNC(=O)C1(c2ccc(Cl)cc2)CC1 | - | -5.74
CC(C)CCNC(=O)c1ccc(CSCc2cccc(F)c2)o1 | . | -
O=C(COc1ccccc1F)N1CCCc2ccccc21 | - | -
C/C(=C\C(=O)c1ccc(Br)cc1)Nc1cccc(Cl)c1 | - | -6.2
CCn1c(C)c(C)c2cc(C(=O)N3CCc4ccccc4C3)ccc21 | - | -6
Cc1cccc(C)c1NC(=O)CNC(=O)Cn1nc(C)c(C)c(C#N)c1=O | . | -
COc1cc(C(=O)OC2CC3CCC2(C)C3(C)C)ccc1OC(C)=O (centres undefined) | - | -5.7
COc1ccc(N=N/C(=C\O)C(=O)c2cccs2)cc1 | . | -
COc1ccnc2c1c(=O)n(Cc1ccccc1Cl)c(=O)n2C | . | -
O=C(O)C1=C[C@@H](C2CCCCC2)C[C@@H](OCc2ccc(CO)cc2)O1 | - | -
O=C(Nc1cc(S(=O)(=O)N2CCOCC2)ccc1N1CCCC1)c1ccc2c(c1)S(=O)(=O)c1ccccc1C2=O | - | -5.9
CN1CCN(NC(=O)Nc2cccc(F)c2)CC1 | . | -
Cc1onc(-c2ccc(Cl)cc2)c1-c1ccnc(SCC(=O)Nc2ccc(C(C)C)cc2)n1 | - | -5.6
CCc1ccc(NC(=O)C(=O)NNC(=O)COc2cccc(OC)c2)cc1 | 6 | -
Cc1cc(C)c(S(=O)(=O)N2CCCOC2CNC(=O)C(=O)NCc2ccco2)c(C)c1 (centres undefined) | - | -
COc1cccc(CSc2nnc(-c3ccncc3)n2N)c1 | - | -
CCOc1ccccc1N(CC(=O)NCc1ccco1)C(=O)CCC(=O)Nc1nccs1 | - | -
Cc1c(CC(=O)N[C@H](C(=O)O)C(C)C)c(=O)oc2cc3c(cc12)CCC(C)(C)O3 | . | -
CN(C)c1ccc(/C=N/Nc2nncc3ccccc23)cc1 | - | -
Cc1ccc(S(=O)(=O)N2CCN(c3nc4ccccc4nc3-n3nc(C)cc3C)CC2)cc1 | - | -6.03
COc1ccc(C(CNC(=O)c2oc3ccc(F)cc3c2C)N2CCCCC2)cc1 (centres undefined) | - | -6.3
SMILES | KCNQ2 pot | KCNQ2 inh
Cc1cccc(OCc2n(CC(=O)OC3CC(C)CCC3C(C)C)c3ccccc3[n+]2C)c1 (centres undefined) | - | -6.28
COCCNC(=O)Cn1cnc2sc(C)c(S(=O)(=O)N3CCC(C)CC3)c2c1=O | . | -
Cc1ccccc1C(=O)Nc1ccccc1N1CCCCC1 | . | -
O=C(COC(=O)C1(c2ccc(F)cc2)CCCC1)Nc1ncc(C(F)(F)F)cc1Cl | - | -7
CN(Cc1cccnc1)Cc1c(C(=O)N2CCc3ccccc3C2)nc2ccc(Cl)cn12 | . | -
Cc1ccc(CN2CCN(Cc3ccc(Oc4ncccn4)cc3)CC2CCO)cc1 (centres undefined) | - | -
O=C(CN(Cc1ccco1)C(=O)Cn1nnc(-c2ccc(F)cc2)n1)NC1CCCC1 | - | -
Cc1nc2ccccc2c(=O)n1/N=C/c1cccs1 | . | -
Cn1c(=O)[nH]c(=O)c2c1nc([N+](=O)[O-])n2Cc1ccccc1 | - | -6.16
COc1cc(OC)cc(C(=O)N[C@H](C(=O)OCc2cc(=O)oc3cc(C)ccc23)C(C)C)c1 | - | -7.68
CCN(CC)CCNC(=O)c1ccc(CS(=O)(=O)c2ccccc2C)o1 | - | -
Cc1cc2ccccc2nc1SCC(=O)NC1CCCC1 | - | -
O=C(NCc1ccc(F)cc1)C(c1ccccc1)c1ccccc1 | . | -
Cc1nn(C(C)(C)C)c(OC(=O)c2cccs2)c1Sc1ccccc1 | - | -8
CN(CC(=O)Nc1ccc(OC(F)(F)F)cc1)C1CCCCC1 | . | -
COc1ccc(N2CCN(c3oc(COc4ccc(Cl)cc4Cl)nc3C#N)CC2)cc1 | - | -
COCCNC(=O)C(c1ccc(F)cc1)N(C(=O)CCC(=O)Nc1ccccn1)c1ccc(C)cc1 (centres undefined) | - | -
COc1cccc(CN2CC(C(=O)N3CCCO3)CCC2=O)c1 (centres undefined) | - | -
CCc1cccc2sc(N3CCN(C(=O)c4ccc([N+](=O)[O-])o4)CC3)nc12 | . | -
O=C(C1CCCCCC1)N1CC[C@@H](N2CCC(O)CC2)[C@H](O)C1 | . | -
COc1cccc(/C=N/Nc2ncnc3scc(-c4ccccc4)c23)c1OC | - | -6.05
Clc1ccc(OCc2cn3ccccc3n2)c2ncccc12 | - | -6.6
